Records with an inconclusive call do not appear. Entries that show only a call come without a potency. Active and inactive are the calls of the source. Calls follow the shape of the dose curve; as a rule, active = well fitted inhibition curve with a large enough effect; inconclusive = small, poorly fitted or top-dose-only effect; inactive = flat fitted curve, though single readings scatter.
How the values were obtained:
Assay in all cases: qHTS profiling for inhibitors of Plasmodium falciparum proliferation (AID 504749); also: nearly all actives have a fitted effect of over 60% in size
Settings in all cases: P. falciparum in erythrocytes, SYBR Green DNA, 72 h; series mostly up to 28.7 µM
CP256 = tested on: CP256
Summary of the method: (§1)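 SYBR Green fluorescence (ex 485 nm, em 535 nm) reports parasite DNA after 72 h compound exposure of infected red cells at 0.3% parasitemia, 2.5% hematocrit; signal normalized to 0.29 uM artemisinin and vehicle wells.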

CP260 = tested on: CP260
Summary of the method: as §1

CP262 = tested on: CP262
Summary of the method: as §1

CP265 = tested on: CP265
Summary of the method: as §1

CP266 = tested on: CP266
Summary of the method: as §1

CP268 = tested on: CP268
Summary of the method: as §1

CP269 = tested on: CP269
Summary of the method: as §1

CP286 = tested on: CP286
Summary of the method: as §1

CP291 = tested on: CP291
Summary of the method: as §1

CP297 = tested on: CP297
Summary of the method: as §1

CP305 = tested on: CP305
Summary of the method: as §1

CP315 = tested on: CP315
Summary of the method: as §1

CP325 = tested on: CP325
Summary of the method: as §1

CP329 = tested on: CP329
Summary of the method: as §1

CP335 = tested on: CP335
Summary of the method: as §1

DFO2036 = tested on: DFO2036
Summary of the method: as §1

DIV14 = tested on: DIV14
Summary of the method: as §1

DIV17 = tested on: DIV17
Summary of the method: as §1

DIV30 = tested on: DIV30
Summary of the method: as §1

Dd2 = tested on: Dd2
Summary of the method: as §1
Potency is read from the fitted curve at half-maximal effect.

| Structure (SMILES) | Potency (CP256) | Potency (CP260) | Potency (CP262) | Potency (CP265) | Potency (CP266) | Potency (CP268) | Potency (CP269) | Potency (CP286) | Potency (CP291) | Potency (CP297) | Potency (CP305) | Potency (CP315) | Potency (CP325) | Potency (CP329) | Potency (CP335) | Potency (DFO2036) | Potency (DIV14) | Potency (DIV17) | Potency (DIV30) | Potency (Dd2) |
| --- | --- | --- | --- | --- | --- | --- | --- | --- | --- | --- | --- | --- | --- | --- | --- | --- | --- | --- | --- | --- |
| C#C[C@]1(OC(C)=O)CC[C@H]2[C@@H]3CCC4=C[C@@H](OC(C)=O)CC[C@@H]4[C@H]3CC[C@@]21C | inactive | inactive | inactive | inactive | inactive | inactive | inactive | inactive | inactive | inactive | inactive | inactive | inactive | inactive | inactive | inactive | inactive | inactive | inactive | inactive |
| N[C@@H](Cc1cnc[nH]1)C(=O)O | inactive | inactive | inactive | inactive | inactive | inactive | inactive | inactive | inactive | inactive | inactive | inactive | inactive | inactive | inactive | inactive | inactive | inactive | inactive | inactive |
| CCCCOc1ccc(C(=O)CCN2CCCCC2)cc1 | inactive | inactive | inactive | inactive | inactive | inactive | inactive | inactive | inactive | inactive | inactive | inactive | inactive | inactive | inactive | inactive | inactive | inactive | inactive | inactive |
| C[N+]1(CCCCC[N+]2(C)CCCC2)CCCC1 | inactive | inactive | inactive | inactive | inactive | inactive | inactive | inactive | inactive | inactive | inactive | inactive | inactive | inactive | inactive | inactive | inactive | inactive | inactive | inactive |
| CC(=O)Nc1c(I)cc(I)c(C(=O)O)c1I | inactive | inactive | inactive | inactive | inactive | inactive | inactive | inactive | inactive | inactive | inactive | inactive | inactive | inactive | inactive | inactive | inactive | inactive | inactive | inactive |
| CC1(C)CCC(NC(=O)[C@@H](N)CCC(=O)O)CC1 | inactive | inactive | inactive | inactive | inactive | inactive | inactive | inactive | inactive | inactive | inactive | inactive | inactive | inactive | inactive | inactive | inactive | inactive | inactive | inactive |
| Cc1c(N(C)CS(=O)(=O)O)c(=O)n(-c2ccccc2)n1C | inactive | inactive | inactive | inactive | inactive | inactive | inactive | inactive | inactive | inactive | inactive | inactive | inactive | inactive | inactive | inactive | inactive | inactive | inactive | inactive |
| Cc1c(C(N)=O)cc([N+](=O)[O-])cc1[N+](=O)[O-] | inactive | inactive | inactive | inactive | inactive | inactive | inactive | inactive | inactive | inactive | inactive | inactive | inactive | inactive | inactive | inactive | inactive | inactive | inactive | inactive |
| C[C@]12CCC(=O)C=C1CC[C@H]1[C@@H]3CC[C@](O)(C(=O)CO)[C@@]3(C)C[C@H](O)[C@@]12F | inactive | inactive | inactive | inactive | inactive | inactive | inactive | inactive | inactive | inactive | inactive | inactive | inactive | inactive | inactive | inactive | inactive | inactive | inactive | inactive |
| COC(=O)[C@@H]1CC2=CC(=O)CC[C@]2(C)[C@@]23O[C@@H]2C[C@@]2(C)[C@@H](CC[C@@]24CCC(=O)O4)[C@H]13 | inactive | inactive | inactive | inactive | inactive | inactive | inactive | inactive | inactive | inactive | inactive | inactive | inactive | inactive | inactive | inactive | inactive | inactive | inactive | inactive |
| O=C1CCC(c2ccc(-n3ccnc3)cc2)=NN1 | inactive | inactive | inactive | inactive | inactive | inactive | inactive | inactive | inactive | inactive | inactive | inactive | inactive | inactive | inactive | inactive | inactive | inactive | inactive | inactive |
| Cc1c(C(C)C)c(=O)n(-c2ccccc2)n1C | inactive | inactive | inactive | inactive | inactive | inactive | inactive | inactive | inactive | inactive | inactive | inactive | inactive | inactive | inactive | inactive | inactive | inactive | inactive | inactive |
| O=C(Nc1ccc(Cl)c(Cl)c1)C1CC1 | inactive | inactive | inactive | inactive | inactive | inactive | inactive | inactive | inactive | inactive | inactive | inactive | inactive | inactive | inactive | inactive | inactive | inactive | inactive | inactive |
| CCn1cc(C(=O)O)c(=O)c2cnc(N3CCCC3)nc21 | inactive | inactive | inactive | inactive | inactive | inactive | inactive | inactive | inactive | inactive | inactive | inactive | inactive | inactive | inactive | inactive | inactive | inactive | inactive | inactive |
| CCOC(=O)n1ccn(C)c1=S | inactive | inactive | inactive | inactive | inactive | inactive | inactive | inactive | inactive | inactive | inactive | inactive | inactive | inactive | inactive | inactive | inactive | inactive | inactive | inactive |
| COc1cc(NS(C)(=O)=O)ccc1Nc1c2ccccc2nc2ccccc12 | 1 µM (active) | 1 µM (active) | 3.79 µM (active) | 1 µM (active) | 5.36 µM (active) | 3.38 µM (active) | 4.78 µM (active) | 2 µM (active) | 1.69 µM (active) | 4.78 µM (active) | 3.38 µM (active) | 6.75 µM (active) | 4.26 µM (active) | 4.78 µM (active) | 4.26 µM (active) | 2.82 µM (active) | 1.9 µM (active) | 1.51 µM (active) | 4.26 µM (active) |  |
| COc1cc(C(=S)N2CCOCC2)cc(OC)c1OC | inactive | inactive | inactive | inactive | inactive | inactive | inactive | inactive | inactive | inactive | inactive | inactive | inactive | inactive | inactive | inactive | inactive | inactive | inactive | inactive |
| CCOC(=O)OC(C)OC1=C(C(=O)Nc2ccccn2)N(C)S(=O)(=O)c2ccccc21 (centres undefined) | inactive | inactive | inactive | inactive | inactive | inactive | inactive | inactive | inactive | inactive | inactive | inactive | inactive | inactive | inactive | inactive | inactive | inactive | inactive | inactive |
| O=C(COc1ccc(Cl)cc1)N1CCN(Cc2ccc3c(c2)OCO3)CC1 | inactive | inactive | inactive | inactive | inactive | inactive | inactive | inactive | inactive | inactive | inactive | inactive | inactive | inactive | inactive | inactive | inactive | inactive | inactive | inactive |
| CC(=O)N(O)CCCCCNC(=O)CCC(=O)N(O)CCCCCNC(=O)CCC(=O)N(O)CCCCCN | inactive | inactive | inactive | inactive | inactive | inactive | inactive | inactive | inactive | inactive | inactive | inactive | inactive | inactive | inactive | inactive | inactive | inactive | inactive | inactive |
| O=C(O)CNC(=O)c1ccccc1 | inactive | inactive | inactive | inactive | inactive | inactive | inactive | inactive | inactive | inactive | inactive | inactive | inactive | inactive | inactive | inactive | inactive | inactive | inactive | inactive |
| C1CCc2nnnn2CC1 | inactive | inactive | inactive | inactive | inactive | inactive | inactive | inactive | inactive | inactive | inactive | inactive | inactive | inactive | inactive | inactive | inactive | inactive | inactive | inactive |
| CC(C)(CO)[C@@H](O)C(=O)NCCCO | inactive | inactive | inactive | inactive | inactive | inactive | inactive | inactive | inactive | inactive | inactive | inactive | inactive | inactive | inactive | inactive | inactive | inactive | inactive | inactive |
| CC(=O)OCC(=O)NCCCOc1cccc(CN2CCCCC2)c1 | inactive | inactive | inactive | inactive | inactive | inactive | inactive | inactive | inactive | inactive | inactive | inactive | inactive | inactive | inactive | inactive | inactive | inactive | inactive | inactive |
| O=C(O)c1cc2cc(Cc3cccnc3)ccc2o1 | inactive | inactive | inactive | inactive | inactive | inactive | inactive | inactive | inactive | inactive | inactive | inactive | inactive | inactive | inactive | inactive | inactive | inactive | inactive | inactive |
| COCc1c(C(C)C)nc(C(C)C)c(/C=C/[C@@H](O)C[C@@H](O)CC(=O)O)c1-c1ccc(F)cc1 | inactive | inactive | inactive | inactive | inactive | inactive | inactive | inactive | inactive | inactive | inactive | inactive | inactive | inactive | inactive | inactive | inactive | inactive | inactive | inactive |
| CCCCCCCCCCCCCCCC[N+](C)(C)CC | 5.01 µM (active) | 2.82 µM (active) | 4.78 µM (active) | 5.01 µM (active) | 13.5 µM (active) | 6.75 µM (active) | 4.26 µM (active) | 1.41 µM (active) | 4.78 µM (active) | 6.75 µM (active) | 6.01 µM (active) | 4.78 µM (active) | 6.01 µM (active) | 4.78 µM (active) | 4.78 µM (active) | 2.82 µM (active) | 7.57 µM (active) | 7.57 µM (active) | 5.36 µM (active) | 6.31 µM (active) |
